Results published in PubChem BioAssay (Tox21).
A number with no mark means an inactive call. Records with an inconclusive call do not appear. Entries that show only a call come without a potency. The source made the active and inactive calls. Unless noted, calls follow the shape of the dose curve; as a rule, active = well fitted curve in the direction sought with a large enough effect in the repeat runs; inconclusive = weak or mixed curves; inactive = no such curve, though single readings can be large; an effect the other way counts as inactive or inconclusive.

Legend:
[1] = target: Estrogen receptor beta (Homo sapiens) (UniProt Q92731); assay: qHTS assay to identify small molecule agonists of the estrogen receptor beta (ER-beta) signaling pathway (AID 1259377; active = well fitted activation curve with a large enough effect in the signal ratio in the repeat runs, not every such curve was filed as active; the % refers to the signal ratio)
In short: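 A UAS-controlled beta-lactamase reporter in ER-beta-UAS-bla HEK293T cells reports receptor activation. Compounds act for 16 hr at 37C in 2% charcoal-stripped serum, and a FRET substrate is read by fluorescence after 2 hours.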

[2] = target: Estrogen receptor beta (Homo sapiens) (UniProt Q92731); assay: qHTS assay to identify small molecule antagonists of the estrogen receptor beta (ER-beta) signaling pathway (AID 1259378; active = well fitted inhibition curve with a large enough effect in the signal ratio in the repeat runs, not every such curve was filed as active; the % refers to the signal ratio; also: potency is read from the fitted curve at half-maximal effect)
In short: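 ER-beta-UAS-bla HEK293T (GripTite) cells in 2% charcoal-stripped FBS medium were preincubated 6 hr at 37C, dosed with compound, then stimulated with 1 nM E2 (final) for 16 hr; beta-lactamase reporter read by B/G FRET fluorescence after 2 hr substrate loading.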

[3] = qHTS assay to identify small molecule agonists of the androgen receptor (AR) signaling pathway in the presence of an antagonist - cell viability counter screen (AID 1259379);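 also: MDA-kb2 human breast cancer cells carrying an MMTV luciferase reporter; series mostly up to about 92 µM; nearly all actives have a fitted effect of over 25% in size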
In short: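 Viability counter screen: CellTiter-Fluor fluorescence, measured in the same wells as the luciferase read-out. MDA-kb2 cells, 3,000/well, with nilutamide at 3.0uM final and compounds at 15 concentrations, 16 hr at 37C, 0% CO2.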

[4] = qHTS assay to identify small molecule agonists of the estrogen receptor beta (ER-beta) signaling pathway - cell viability counter screen (AID 1259380); also: nearly all actives have a fitted effect of over 30% in size
In short: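 Luminescence read-out (CellTiter-Glo, 30 min, room temp) taken in the same wells as the beta-lactamase reporter assay; ER-beta-UAS-bla HEK293T cells exposed to DMSO-dissolved compounds for 16 hr at 37C in 2% charcoal-stripped FBS medium.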

[5] = target: Androgen receptor (Homo sapiens) (UniProt P10275); assay: qHTS assay to identify small molecule agonists of the androgen receptor (AR) signaling pathway in the presence of an antagonist (AID 1259381; calls by dose curve; also: nearly all actives have a fitted effect of over 15% in size)
In short: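 Luciferase read-out (ONE-Glo, 30min room temperature) in MDA-kb2 MMTV-reporter cells; agonist mode run in presence of AR antagonist nilutamide, 3.0uM final. Compounds tested as 15-point series, 16hr exposure at 37C, 0% CO2.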

[6] = qHTS assay to identify small molecule antagonists of the estrogen receptor beta (ER-beta) signaling pathway - cell viability counter screen (AID 1259382); also: series mostly up to about 92 µM; nearly all actives have a fitted effect of over 55% in size
In short: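 Luminescent ATP read-out (CellTiter-Glo, 30 min, RT) taken in the same wells as the bla reporter assay. HEK293T ER-beta-UAS-bla cells in 2% charcoal-stripped FBS were exposed to compounds with 1nM E2 for 16 hr at 37C.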

[7] = target: Estrogen receptor (Homo sapiens) (UniProt P03372); assay: qHTS assay to identify small molecule agonists of the estrogen receptor alpha (ER-alpha) signaling pathway in the presence of an antagonist (AID 1259383; calls by dose curve; also: top concentration of the series differs between compounds; nearly all actives have a fitted effect of over 15% in size)
In short: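 Luciferase luminescence (ONE-Glo, 30min at room temperature) measured in VM7Luc4E2 cells after 22hr compound exposure at 15 concentrations, with 10.0nM ICI-182,780 final present; cells express endogenous ER-alpha and carry four EREs upstream of luciferase.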

[8] = qHTS assay to identify small molecule agonists or antagonists of the thyroid stimulating hormone receptor (TSHR) signaling pathway - wild type cell line counter screen (AID 1259384; calls by dose curve)
In short: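 Wild-type HEK293 cells were plated 18 h at 37 C/5% CO2, pin-dosed with compound plus Ro20-1724 medium, held 30 min at room temperature, then given cAMP-d2 and anti-cAMP-cryptate; fluorescence was read after 1 h. Fifteen concentrations, triplicate.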

[9] = target: Thyrotropin receptor (Homo sapiens) (UniProt P16473); assay: qHTS assay to identify small molecule antagonists of the thyroid stimulating hormone receptor (TSHR) signaling pathway (AID 1259385; calls by dose curve; also: nearly all actives have a fitted effect of over 20% in size)
In short: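 TSHR-HEK293 cells were plated and held 18 h at 37C/5% CO2, then given compound plus Ro20-1724 and stimulated with TSH at 1.5 ng/mL final. After 30 min at room temperature, cAMP was detected with cAMP-d2/anti-cAMP-cryptate (1 h) by fluorescence.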

[10] = qHTS assay to identify small molecule agonists of the estrogen receptor alpha (ER-alpha) signaling pathway in the presence of an antagonist - cell viability counter screen (AID 1259386);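 also: series mostly up to about 92 µM; cells exposed to compounds for 22 h at 37 °C before the viability read; nearly all actives have a fitted effect of over 30% in size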
In short: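 Read-out: CellTiter-Fluor fluorescence after 1hr reagent incubation, measured in the same wells as the luciferase readout. VM7Luc4E2 cells were exposed to 15 compound concentrations with 10.0nM ICI-182,780 for 22hr at 37C.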

[11] = target: Progesterone receptor (Homo sapiens) (UniProt P06401); assay: qHTS assay to identify small molecule antagonists of the progesterone receptor (PR) signaling pathway (AID 1346795; active = well fitted inhibition curve with a large enough effect in the signal ratio in the repeat runs, not every such curve was filed as active; the % refers to the signal ratio; also: potency is read from the fitted curve at half-maximal effect)
In short: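 HEK293T PR-UAS-bla reporter cells in charcoal-stripped serum (2%) received compound after a 6 hr settling period, followed by R5020 agonist at 1 nM final; 16 hr incubation preceded the FRET substrate step and fluorescence measurement.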

[12] = qHTS assay to identify small molecule agonists of the progesterone receptor (PR) signaling pathway - cell viability counter screen (AID 1346799; calls by dose curve; also: nearly all actives have a fitted effect of over 45% in size)
In short: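 Counter screen for cytotoxicity: compound-treated PR-UAS-bla HEK293T cells (16 hr, 37C, 5% CO2) were assayed with CellTiter-Glo, luminescence measured after 30 min at room temperature.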

[13] = qHTS assay to identify small molecule agonists of the TGF-beta/Smad signaling pathway - cell viability counter screen (AID 1346829); also: top concentration of the series differs between compounds; nearly all actives have a fitted effect of over 45% in size
In short: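 Cytotoxicity counter screen: CellTiter-Glo luminescence (30 min, room temperature) measured in the SBE-bla HEK 293T reporter wells after 5 hr compound treatment at 37 C and the 2 hr substrate step.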

[14] = target: Thyrotropin-releasing hormone receptor (Homo sapiens) (UniProt P34981); assay: qHTS assay to identify small molecule antagonists of the thyrotropin-releasing hormone receptor (TRHR) signaling pathway (AID 1346877; active = well fitted inhibition curve with a large enough effect in the repeat runs, not every such curve was filed as active; also: series mostly up to about 51 µM)
In short: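 HEK293/TRHR cells, 18 h, 37 °C; Ca2+ dye 2 h; cpd 5 min RT; TRH 1 nM final; fluorescence read 3 min, 1 s intervals; 15 concs, triplicate.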

[15] = target: Thyrotropin-releasing hormone receptor (Homo sapiens) (UniProt P34981); assay: qHTS assay to identify small molecule agonists of the thyrotropin-releasing hormone receptor (TRHR) signaling pathway (AID 1346891; calls by dose curve;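 also: HEK293 cells expressing TRHR with calcium dye readout; series mostly up to about 58 µM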)
In short: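 Agonist-mode calcium mobilisation screen: TRHR-transfected HEK293 cells cultured overnight (18 h), dye-loaded for 2 h at 37 °C, exposed to compounds, and monitored by fluorescence for 3 min.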

[16] = Human pregnane X receptor (PXR) small molecule agonists, qHTS cell viability counter screen (AID 1346977); also: nearly all actives have a fitted effect of over 50% in size
In short: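 Measures live-cell protease fluorescence (CellTiter-Fluor) in PXR-Luc HepG2 cells treated 24hr with compounds at 37C. Cells had 5hr to attach before pin transfer of DMSO solutions.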

[17] = qHTS assay to identify small molecule antagonists of the progesterone receptor (PR) signaling pathway - cell viability counter screen (AID 1346798); also: series mostly up to about 92 µM; nearly all actives have a fitted effect of over 50% in size
In short: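 Same-well multiplex: after 16 hr at 37C with compound and R5020 stimulation, HEK293T cells carrying a UAS-bla reporter received LiveBLAzer substrate (2 hr RT), then CellTiter-Glo (30 min RT) for luminescent viability.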

[18] = qHTS assay to identify small molecule antagonists of the TGF-beta/Smad signaling pathway - cell viability counter screen (AID 1346824); also: nearly all actives have a fitted effect of over 50% in size
In short: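 SBE-bla HEK 293T cells were plated overnight at 37 C, then given compounds in DMSO plus TGF-beta1 (added as 0.25 ng/mL solution) for 5 hr. After the bla read, CellTiter-Glo was added to the same wells and luminescence read after 30 min at room temperature.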

[19] = target: Progesterone receptor (Homo sapiens) (UniProt P06401); assay: qHTS assay to identify small molecule agonists of the progesterone receptor (PR) signaling pathway (AID 1346784; calls by dose curve; also: nearly all actives have a fitted effect of over 30% in size)
In short: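 Agonist mode, quantitative HTS format in a HEK 293T line expressing a UAS-controlled beta-lactamase reporter; 16 hr compound exposure at 37C in 2% charcoal-stripped FBS, then LiveBLAzer B/G FRET fluorescence.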

[20] = qHTS assay to identify small molecule agonists of the TGF-beta/Smad signaling pathway (AID 1346859; active = well fitted activation curve with a large enough effect in the signal ratio in the repeat runs, not every such curve was filed as active; the % refers to the signal ratio; also: series mostly up to about 77 µM)
In short: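 Smad-responsive beta-lactamase reporter cells (HEK 293T) received compounds from DMSO stocks after overnight attachment, were incubated 5 hr, then treated 2 hr with FRET substrate before dual-emission fluorescence measurement (405 nm excitation).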

Chain of Estrogen receptor beta (Homo sapiens) (Q92731 whole entry, looked up): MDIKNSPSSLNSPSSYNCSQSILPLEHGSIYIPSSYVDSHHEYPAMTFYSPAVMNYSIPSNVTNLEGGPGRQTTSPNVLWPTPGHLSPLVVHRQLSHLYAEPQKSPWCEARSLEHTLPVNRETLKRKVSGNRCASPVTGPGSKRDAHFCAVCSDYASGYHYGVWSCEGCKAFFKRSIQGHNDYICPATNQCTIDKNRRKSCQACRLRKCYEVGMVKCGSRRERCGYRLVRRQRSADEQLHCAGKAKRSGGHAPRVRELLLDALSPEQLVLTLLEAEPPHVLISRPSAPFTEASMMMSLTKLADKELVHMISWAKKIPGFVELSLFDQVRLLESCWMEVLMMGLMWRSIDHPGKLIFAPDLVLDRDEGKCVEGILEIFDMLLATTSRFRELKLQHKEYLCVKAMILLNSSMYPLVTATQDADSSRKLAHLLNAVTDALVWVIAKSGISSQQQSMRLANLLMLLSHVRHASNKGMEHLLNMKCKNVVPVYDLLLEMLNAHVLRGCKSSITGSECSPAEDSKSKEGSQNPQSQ
Chain of Estrogen receptor (Homo sapiens) (P03372 whole entry, looked up): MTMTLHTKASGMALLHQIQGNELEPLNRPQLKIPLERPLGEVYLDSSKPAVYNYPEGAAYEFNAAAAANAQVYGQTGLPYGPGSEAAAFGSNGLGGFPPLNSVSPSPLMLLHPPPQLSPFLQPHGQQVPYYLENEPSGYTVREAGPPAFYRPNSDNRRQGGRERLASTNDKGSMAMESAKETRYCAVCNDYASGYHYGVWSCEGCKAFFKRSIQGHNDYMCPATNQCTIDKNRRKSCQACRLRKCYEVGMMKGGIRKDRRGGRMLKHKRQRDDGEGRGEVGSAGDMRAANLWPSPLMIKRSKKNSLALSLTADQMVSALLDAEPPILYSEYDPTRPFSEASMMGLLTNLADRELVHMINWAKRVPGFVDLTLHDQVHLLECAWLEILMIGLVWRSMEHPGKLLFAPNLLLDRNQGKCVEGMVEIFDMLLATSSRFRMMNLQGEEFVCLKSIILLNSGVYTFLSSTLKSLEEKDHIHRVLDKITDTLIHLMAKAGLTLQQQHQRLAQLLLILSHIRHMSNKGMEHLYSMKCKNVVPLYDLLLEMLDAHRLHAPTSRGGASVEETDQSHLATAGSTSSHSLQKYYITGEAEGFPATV
Chain of Thyrotropin receptor (Homo sapiens) (P16473 whole entry, looked up): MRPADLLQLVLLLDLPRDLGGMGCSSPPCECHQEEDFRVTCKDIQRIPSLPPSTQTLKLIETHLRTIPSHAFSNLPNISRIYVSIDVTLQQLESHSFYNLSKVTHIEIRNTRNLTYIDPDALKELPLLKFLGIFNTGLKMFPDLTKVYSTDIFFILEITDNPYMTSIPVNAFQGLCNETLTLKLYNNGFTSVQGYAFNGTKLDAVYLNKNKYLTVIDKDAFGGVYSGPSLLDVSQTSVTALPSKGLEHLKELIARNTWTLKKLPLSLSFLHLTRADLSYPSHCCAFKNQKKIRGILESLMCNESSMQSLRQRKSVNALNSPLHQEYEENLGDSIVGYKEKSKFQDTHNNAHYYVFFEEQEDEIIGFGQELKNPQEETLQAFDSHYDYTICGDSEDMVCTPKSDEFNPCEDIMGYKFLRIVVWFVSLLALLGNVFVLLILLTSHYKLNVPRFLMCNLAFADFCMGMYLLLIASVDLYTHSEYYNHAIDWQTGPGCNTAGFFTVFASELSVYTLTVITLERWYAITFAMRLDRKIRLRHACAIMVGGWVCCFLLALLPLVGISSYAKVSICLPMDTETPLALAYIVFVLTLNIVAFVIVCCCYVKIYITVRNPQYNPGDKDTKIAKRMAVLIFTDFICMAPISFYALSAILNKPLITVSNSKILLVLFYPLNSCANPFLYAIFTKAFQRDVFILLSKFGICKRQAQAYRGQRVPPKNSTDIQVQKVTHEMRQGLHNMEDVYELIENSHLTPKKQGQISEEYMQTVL
Chain of Androgen receptor (Homo sapiens) (P10275 whole entry, looked up): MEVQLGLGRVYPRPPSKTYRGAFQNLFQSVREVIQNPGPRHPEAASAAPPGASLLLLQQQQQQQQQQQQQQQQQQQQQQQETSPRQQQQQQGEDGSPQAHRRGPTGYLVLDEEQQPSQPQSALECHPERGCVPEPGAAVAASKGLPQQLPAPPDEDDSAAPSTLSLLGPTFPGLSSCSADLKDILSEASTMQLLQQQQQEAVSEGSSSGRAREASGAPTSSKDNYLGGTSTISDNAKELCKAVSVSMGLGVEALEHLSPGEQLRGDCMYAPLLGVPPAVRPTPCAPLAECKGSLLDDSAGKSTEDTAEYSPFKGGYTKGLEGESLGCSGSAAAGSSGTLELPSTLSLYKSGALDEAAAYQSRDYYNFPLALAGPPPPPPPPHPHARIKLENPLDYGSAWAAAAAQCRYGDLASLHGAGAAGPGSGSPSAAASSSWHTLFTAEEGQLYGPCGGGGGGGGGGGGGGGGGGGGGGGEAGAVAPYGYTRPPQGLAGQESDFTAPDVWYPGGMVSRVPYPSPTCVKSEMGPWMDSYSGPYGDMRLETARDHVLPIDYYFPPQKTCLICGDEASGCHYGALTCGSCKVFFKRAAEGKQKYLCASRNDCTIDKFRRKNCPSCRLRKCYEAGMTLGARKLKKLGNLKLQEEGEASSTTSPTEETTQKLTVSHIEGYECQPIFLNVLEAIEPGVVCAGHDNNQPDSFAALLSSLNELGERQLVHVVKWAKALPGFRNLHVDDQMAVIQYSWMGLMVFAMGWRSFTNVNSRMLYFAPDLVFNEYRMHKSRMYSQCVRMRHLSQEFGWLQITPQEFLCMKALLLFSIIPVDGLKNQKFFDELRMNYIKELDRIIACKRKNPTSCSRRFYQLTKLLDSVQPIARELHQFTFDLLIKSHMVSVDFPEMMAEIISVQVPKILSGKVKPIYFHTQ
Chain of Thyrotropin-releasing hormone receptor (Homo sapiens) (P34981 whole entry, looked up): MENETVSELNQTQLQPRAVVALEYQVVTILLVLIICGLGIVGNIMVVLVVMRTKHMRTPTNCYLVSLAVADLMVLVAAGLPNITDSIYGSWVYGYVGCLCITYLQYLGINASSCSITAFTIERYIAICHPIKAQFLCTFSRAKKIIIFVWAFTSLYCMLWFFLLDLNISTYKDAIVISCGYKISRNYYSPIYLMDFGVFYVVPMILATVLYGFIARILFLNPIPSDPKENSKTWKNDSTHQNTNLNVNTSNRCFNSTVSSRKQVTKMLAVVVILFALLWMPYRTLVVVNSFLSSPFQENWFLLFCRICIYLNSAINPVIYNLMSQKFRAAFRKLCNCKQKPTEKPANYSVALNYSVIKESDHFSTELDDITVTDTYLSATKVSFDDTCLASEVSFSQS
Chain of Progesterone receptor (Homo sapiens) (P06401 whole entry, looked up): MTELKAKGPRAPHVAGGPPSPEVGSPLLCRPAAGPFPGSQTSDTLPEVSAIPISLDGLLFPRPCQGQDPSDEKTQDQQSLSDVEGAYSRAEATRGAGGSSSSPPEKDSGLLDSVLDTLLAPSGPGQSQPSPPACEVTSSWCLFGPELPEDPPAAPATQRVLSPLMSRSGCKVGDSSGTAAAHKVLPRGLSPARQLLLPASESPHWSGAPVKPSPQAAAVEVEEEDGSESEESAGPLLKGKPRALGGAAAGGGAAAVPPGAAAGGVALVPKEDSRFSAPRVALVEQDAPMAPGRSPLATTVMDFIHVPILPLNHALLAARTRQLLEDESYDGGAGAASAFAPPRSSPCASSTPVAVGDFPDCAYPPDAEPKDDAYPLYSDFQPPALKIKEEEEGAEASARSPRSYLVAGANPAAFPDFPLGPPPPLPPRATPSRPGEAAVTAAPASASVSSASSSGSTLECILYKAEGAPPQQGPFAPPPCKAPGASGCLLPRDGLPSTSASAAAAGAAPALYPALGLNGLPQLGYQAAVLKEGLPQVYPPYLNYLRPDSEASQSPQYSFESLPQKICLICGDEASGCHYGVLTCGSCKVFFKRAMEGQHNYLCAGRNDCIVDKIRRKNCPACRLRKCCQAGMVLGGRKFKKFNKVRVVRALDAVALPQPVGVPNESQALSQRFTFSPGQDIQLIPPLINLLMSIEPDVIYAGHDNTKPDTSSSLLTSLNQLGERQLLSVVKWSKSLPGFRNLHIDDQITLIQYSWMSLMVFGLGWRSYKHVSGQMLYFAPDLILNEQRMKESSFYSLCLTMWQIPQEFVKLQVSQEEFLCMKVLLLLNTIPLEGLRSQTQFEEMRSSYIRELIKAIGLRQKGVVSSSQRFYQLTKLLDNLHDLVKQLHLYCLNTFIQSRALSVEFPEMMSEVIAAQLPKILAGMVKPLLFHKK

SMILES | Potency [1] | Potency [2] | Potency [3] | Potency [4] | Potency [5] | outcome [6] | outcome [7] | outcome [8] | outcome [9] | Potency [10] | Potency [11] | Potency [12] | outcome [13] | outcome [14] | Potency [15] | Potency [16] | Potency [17] | outcome [18] | Potency [19] | outcome [20]
CCOC(=O)COc1cc(-n2ncc(C(F)(F)F)c(C)c2=O)c(F)cc1Cl | inactive | inactive | inactive | inactive | inactive | inactive | inactive | inactive | inactive | inactive | inactive | inactive | inactive | inactive | inactive | inactive |  |  |  | 
O=C(O)Cc1csc(-c2ccc(Cl)cc2)n1 | inactive | inactive | inactive | inactive | inactive | inactive | inactive | inactive | inactive | inactive |  | inactive | inactive | inactive | inactive | inactive | inactive | inactive |  | 
CCOC(=O)C1=NOC(c2ccccc2)(c2ccccc2)C1 | inactive | inactive | inactive | inactive |  | inactive | inactive | inactive | inactive | inactive | inactive | inactive | inactive |  | inactive |  | inactive | inactive | inactive | inactive
C=CC(C)(CCC=C(C)C)OC(=O)CC (centres undefined) | inactive | inactive | inactive | inactive |  | inactive | inactive | inactive | inactive | inactive | inactive | inactive | inactive |  | inactive | inactive | inactive | inactive | inactive | inactive
CCCCOCCOC(=O)COc1cc(Cl)c(Cl)cc1Cl | inactive | inactive | inactive | inactive | inactive |  | inactive | inactive | inactive | inactive | inactive | inactive | inactive | inactive | inactive |  | inactive | inactive | inactive | inactive
CCOC(=O)C(=O)CCCCCCl | inactive | inactive | inactive | inactive | inactive | inactive | inactive | inactive | inactive | inactive | inactive | inactive | inactive |  | inactive |  |  | inactive | inactive | inactive
CC(=O)NC(=O)c1ccccc1O | inactive | inactive | inactive | inactive |  | inactive | inactive | inactive | inactive | inactive | inactive | inactive | inactive | inactive | inactive | inactive | inactive | inactive | inactive | inactive
CC(N)C12CC3CC(CC(C3)C1)C2 (centres undefined) | inactive | inactive | inactive | inactive |  | inactive | inactive | inactive | inactive | inactive | inactive | inactive | inactive | inactive | inactive | inactive | inactive | inactive | inactive | inactive
CCOc1c(N2CCOCC2)cnn(C)c1=O | inactive | inactive | inactive | inactive | inactive | inactive | inactive | inactive | inactive | inactive |  | inactive | inactive | inactive | inactive | inactive | inactive | inactive | inactive | inactive
Cc1ccc(C(=O)c2ccccc2)cc1 | inactive | inactive | inactive | inactive | inactive | inactive | inactive | inactive | inactive | inactive | inactive | inactive | inactive | inactive | inactive | inactive |  | inactive | inactive | inactive
C=CCOCC(O)CO (centres undefined) | inactive | inactive | inactive | inactive |  | inactive | inactive | inactive | inactive | inactive | inactive | inactive | inactive | inactive | inactive | inactive | inactive | inactive | inactive | inactive
COC(=O)Nc1ccc(Cl)c(Cl)c1 | inactive | inactive | inactive | inactive | inactive |  |  | inactive |  | inactive | 30.5 µM (active) |  | inactive | inactive |  | inactive | inactive | inactive | inactive | inactive
O=S(=O)(O)c1cc(O)c(O)c(S(=O)(=O)O)c1 | inactive | inactive | inactive | inactive | inactive | inactive | inactive |  |  | inactive | inactive | inactive | inactive | inactive |  | inactive | inactive | inactive | inactive | inactive
C=C(C)C(=O)OCC(O)CO (centres undefined) | inactive | inactive | inactive | inactive | inactive | inactive |  | inactive | inactive | inactive | inactive | inactive | inactive |  |  | inactive | inactive | inactive | inactive | inactive
COC(=O)C1=C(C)NC(C)=C(C(=O)OC(C)C)C1c1cccc2nonc12 (centres undefined) | inactive | 26.6 µM (active) | inactive | inactive | inactive |  |  | inactive |  | inactive |  |  | inactive |  |  | inactive |  | inactive | inactive | inactive
